Source: PubChem (National Center for Advancing Translational Sciences (NCATS))
TDP1 cell CPT: qHTS for Inhibitors of human tyrosyl-DNA phosphodiesterase 1 (TDP1): qHTS in cells in presence of CPT; chicken DT40 Tdp1-/-;hTDP1 cells + 20 nM CPT, ATP luminescence, 48 h; Potency, µM (highest dose often 46.2 µM), for the others: top-dose activity change, negative = growth inhibition, usual class: inhibitors; hit rate 12% among 420,000; further: potency means the concentration at half of the fitted maximal effect; on the % scale 0 is the no-effect control and ±100 the full control effect; nearly all actives have a fitted effect of over 55% in size
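Chicken DT40 Tdp1-/- cells stably complemented with human TDP1 were seeded at 400 cells/well in medium containing 20 nM camptothecin, exposed to pin-transferred compounds, and grown at 37 °C for at least 48 hr. Viability was read as ATP luminescence.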
DT40 TDP1 no CPT: qHTS for Inhibitors of human tyrosyl-DNA phosphodiesterase 1 (TDP1): qHTS in cells in absence of CPT; DT40 Tdp1-/- hTDP1 cells, no CPT, ATP luminescence, 48 h; Potency, µM (doses to about 46.2 µM), inactives show top-dose activity change, negative = growth inhibition, actives largely listed as inhibitors; hit rate 15% among 420,000; further: potency means the concentration at half of the fitted maximal effect; on the % scale 0 is the no-effect control and ±100 the full control effect; nearly all actives have a fitted effect of over 55% in size
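Chicken DT40 Tdp1-/- cells complemented with human TDP1, screened without camptothecin (DMSO vehicle only), 400 cells/well. Compounds pin-transferred, cells incubated at 37 °C for at least 48 hr. Growth read as ATP-dependent luminescence (CellTiter-Glo, 30 min at RT).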
DRD3 agonist: qHTS of D3 Dopamine Receptor Agonist: qHTS; AID 652048, 2013; max activation, %; D(3) dopamine receptor (Homo sapiens), P35462; hit rate 0.58% among 410,000; D3R DiscoveRx beta-arrestin cells, luminescence, 90 min; in the data active means max activation above about 30%; further: 0% is about no effect
Target sequence (P35462 whole entry, looked up): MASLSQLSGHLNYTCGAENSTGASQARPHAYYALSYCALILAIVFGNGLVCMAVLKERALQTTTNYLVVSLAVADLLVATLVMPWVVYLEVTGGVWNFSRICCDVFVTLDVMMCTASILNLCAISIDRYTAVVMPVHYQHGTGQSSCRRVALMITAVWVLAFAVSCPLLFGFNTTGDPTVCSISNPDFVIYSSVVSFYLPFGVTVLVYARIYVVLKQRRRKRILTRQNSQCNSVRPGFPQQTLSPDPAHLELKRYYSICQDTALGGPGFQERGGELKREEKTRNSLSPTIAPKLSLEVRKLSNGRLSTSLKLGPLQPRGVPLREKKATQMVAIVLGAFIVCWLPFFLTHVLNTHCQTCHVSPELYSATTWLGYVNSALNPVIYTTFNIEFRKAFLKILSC
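Agonist-mode cell screen: cells plated at 1500/well and incubated overnight at 37 °C, then exposed to library compounds for 90 min at 37 °C. Detection reagent was added for 30–60 min at room temperature, and luminescence was read.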
IL1B secr inh: qHTS for Inhibitors of Inflammasome Signaling: IL-1-beta AlphaLISA Primary Screen; THP-1 LPS/ATP IL-1B secretion, AlphaLISA, 16 h; active compounds read low; activity change, % at 57.5 µM; hit rate 4.7% among 360,000; AID 743279, 2014; in the data active means activity change below about -50%; inconclusive means mostly about -30% to -49%; further: on the % scale 0 is the no-effect control and ±100 the full control effect
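Secreted IL-1B measured by AlphaLISA bead assay after 16 h compound exposure of THP-1 cells; compounds (final up to 57.5 uM) added 1 h before LPS (250 ng/mL) and ATP (1.25 mM) stimulation; lower signal means less secretion.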
D3 antag: qHTS of D3 Dopamine Receptor Antagonist: qHTS; D(3) dopamine receptor (Homo sapiens), P35462; D3R cells, DiscoveRx beta-arrestin luminescence, antagonist mode; active compounds read low; max response, negative = inhibition, %; hit rate 2.5% among 360,000; AID 652054, 2013; in the data active means max response below about -50%; inconclusive means no clear call, values can overlap the other calls; further: on the % scale 0 is the no-effect control and ±100 the full control effect
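Cells plated overnight at 1500 cells/well, then exposed to library compounds with dopamine controls for 90 minutes at 37 degrees C. DiscoveRx reagent added for 30–60 minutes at room temperature; luminescence read, quantitative HTS format.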
ClpP mod: qHTS Assay for Activators of ClpP; purified B. subtilis ClpP, FRET peptide cleavage, 20 min; Potency, µM (highest dose often 57.5 µM), for the others: top-dose activity change, negative = active; hit rate 1.9% among 340,000; active means well fitted falling curve with a large enough effect; inconclusive means small, poorly fitted or top-dose-only effect; inactive means no such curve, though single readings can be large or run the other way; further: potency means the concentration at half of the fitted maximal effect; the source files actives as falling curves though it sought activators and does not explain the sign; nearly all actives have a fitted effect of over 65% in size
Target sequence (P80244 whole entry, looked up): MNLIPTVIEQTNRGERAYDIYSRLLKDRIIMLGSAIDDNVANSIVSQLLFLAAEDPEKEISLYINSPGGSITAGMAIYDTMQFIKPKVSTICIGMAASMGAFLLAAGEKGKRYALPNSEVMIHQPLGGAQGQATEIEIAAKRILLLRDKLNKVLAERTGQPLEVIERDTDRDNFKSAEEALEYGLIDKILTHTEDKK
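FRET quenching reversal measured ClpP activation: 10 microg/mL B. subtilis ClpP at pH 8 with the FRET-FV decapeptide, read at 430 nm after 320 nm excitation. The 20-min minus 0-min signal was scaled between DMSO/no-enzyme wells and ADEP (5.8 microM final).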
Active calls of the source: *; i = inactive; ? = inconclusive; . = not tested or not shown. Hits are enriched below; roughly 21% of the tested compounds scored in any of these assays. Unless noted, the call rests on the fitted dose curve; in most records, active means well fitted inhibition curve with a large enough effect; inconclusive means small, poorly fitted or top-dose-only effect; inactive means flat fitted curve, though single readings scatter.

SMILES | TDP1 cell CPT | DT40 TDP1 no CPT | DRD3 agonist | IL1B secr inh | D3 antag | ClpP mod
CN(C(=O)/C=C/c1cnc2ccccc2c1)C1CCCCC1 | -19% | ? | -1 | -58* | -2 | .
Cn1cc(C(c2ccccc2OCC(=O)O)c2cn(C)c3ccccc23)c2ccccc21 | 12µM* | 16µM* | -3 | -10 | -20 | 0%
O=C(CSc1nnc(CCc2ccccc2)n1-c1ccc(Cl)cc1)NCc1ccccc1 | 16µM* | 16µM* | -5 | -7 | 1 | ?
COc1ccc(OCCN2CCC(C(=O)NC(c3ccc(F)cc3)c3ccc4ccccc4n3)CC2)cc1 (configuration not stated) | 29µM* | 18µM* | -24 | -50* | -70* | -5%
COc1ccc(-c2nc3cccc(C)n3c2NCc2ccco2)cc1OC | ? | ? | 6 | -30 | -52* | 14µM*
CCOc1ccccc1NC(=O)N1CCc2c(sc(C)c2CC)C1c1ccccc1 (configuration not stated) | ? | 15µM* | -5 | . | . | -4%
Cc1cc(C(=O)CN2C(=O)CN(C)C2=O)c(C)n1-c1cccc(S(=O)(=O)N2CCOCC2)c1 | -17% | 4.6µM* | -3 | -10 | 20 | -2%
O=[N+]([O-])c1ccc(/C=N/NC(=S)Nc2ccccc2F)o1 | -10% | ? | 6 | -1 | ? | 0%
CC(C)(C)OC(=O)C[C@H]1C/C=C\C[C@@H](CC(=O)N(CCO)Cc2ccccc2)C(=O)N[C@H](C(C)(C)C)COC1=O | ? | 15µM* | -2 | 2 | 24 | 1%
CCc1ccc(NC(=O)CSc2cn(CC(=O)N3CCCC3)c3ccccc23)cc1 | 18µM* | ? | -16 | . | . | -1%
Cc1ccc(N2C(=O)CS(=O)C(c3ccccc3)C2=O)cc1C (configuration not stated) | ? | 15µM* | -6 | -9 | 9 | .
O=C(O)c1ccccc1C(=O)NCc1ccccc1 | 2% | -23% | -3 | 11 | 12 | 0%
Cc1ccc(S(=O)(=O)N2CCN(C(=O)CN3CCOCC3)C2c2ccccc2)cc1 (configuration not stated) | ? | 16µM* | 0 | -2 | 28 | -4%
O=C(CN1CCN(C(=O)c2ccco2)CC1)Nc1cc(S(=O)(=O)N2CCCC2)ccc1Cl | ? | 6.5µM* | -3 | -16 | -27 | -1%
O=c1cc(O)cc2n1CCC2 | 12% | 19% | -4 | 14 | 0 | -5%
COc1cc(/C=C(\C#N)c2nc3ccccc3[nH]2)cc(OC)c1O | 16µM* | 13µM* | 3 | -60* | -16 | .
Cc1c(/C=N/NC(=O)C2(O)c3ccccc3-c3ccccc32)cnn1C | -20% | -15% | 7 | 0 | -4 | 1%
CC(=O)c1cccc(NC(=O)Cc2ccc(NC(=O)N3CCCCc4ccccc43)cc2)c1 | ? | 16µM* | -2 | . | . | -1%
Cn1ncc2c(=S)nc(Cl)[nH]c21 | ? | ? | -6 | -19 | -27 | -2%
Cn1cnc(S(=O)(=O)N2CCCC(C(=O)Nc3ccc(OC(F)(F)F)cc3)C2)c1 (configuration not stated) | ? | ? | 5 | . | . | -1%
O=c1[nH]c(C2CCN(S(=O)(=O)c3ccccc3)CC2)nc2c1nnn2Cc1ccccc1 | 21µM* | ? | 4 | -7 | 3 | 2%
COc1ccc(NC(=O)c2ccc3nc(CCc4ccccc4)oc3c2)cc1 | ? | ? | -5 | . | . | 4%
CCOc1cc(NC(=O)C2CCCCC2)c(OCC)cc1NC(=O)c1ccco1 | 7.3µM* | ? | 2 | -10 | 29 | -7%
COc1ccc(C(CNC(=O)c2cccc([N+](=O)[O-])c2)N2CCOCC2)cc1 (configuration not stated) | ? | ? | -27 | . | . | -2%
COc1cccc(-c2nnc(SC(C(=O)c3c[nH]c4ccccc34)c3ccccc3)n2C)c1 (configuration not stated) | 23µM* | ? | -1 | -27 | 6 | .
SMILES | TDP1 cell CPT | DT40 TDP1 no CPT | DRD3 agonist | IL1B secr inh | D3 antag | ClpP mod
O=C(COC(=O)C1=Cc2ccccc2OC1)NCc1ccc(F)cc1 | 7% | -2% | 0 | 14 | -2 | .
C/C(=C\C(=O)c1ccc(Br)cc1)NCc1ccccc1 | -2% | -14% | 5 | -2 | 5 | -4%
O=C(COC(=O)CNC(=O)C1CCCCC1)Nc1ccc(Cl)cc1F | 2% | -10% | 4 | -10 | 3 | .
COCc1c(C(=O)NC2CCCC2)cnn1-c1nccc(-c2ccco2)n1 | 4% | -16% | . | . | . | .
O=C1NC2(CCCCCC2)Cc2ccccc21 | 9% | 0% | 14 | 31 | 7 | -2%
O=C(c1cc(-c2ccccc2)on1)N1CCN(Cc2ccc3c(c2)OCO3)CC1 | -25% | -24% | -31 | 0 | ? | 0%
CC(C(=O)c1ccc(-c2ccccc2)cc1)[n+]1cccc(NC(=O)c2ccccc2)c1 (configuration not stated) | 18µM* | 15µM* | -2 | ? | 6 | .
COc1ccc(CNC(=O)N2CCN(c3ccccc3OC)CC2)cc1 | -18% | -2% | 9 | -7 | 14 | .
COc1ccc(CNc2cc(-c3cccnc3)ncn2)c(OC)c1 | ? | -28% | . | . | . | .
CCOc1ccc(/C=C(\C#N)C(=O)Nc2sc3c(c2C(=O)OC)CCC3)cc1OC | 3% | 7% | 3 | . | . | 0%
CCC(C)(C)n1nnnc1C(c1ccc2ncccc2c1)N1CCN(Cc2ccc3c(c2)OCO3)CC1 (configuration not stated) | -2% | -4% | -19 | 0 | -24 | -2%
CC(=NNC(=S)SCc1ccccc1)c1ccccn1 | 0.052µM* | 0.041µM* | 6 | -3 | 0 | 1%
COc1ccc(CCNc2nc3ccccc3n3nnnc23)cc1OC | -22% | -29% | 2 | 32 | -9 | -3%
COc1ccc(C(CC(=O)NCc2ccco2)c2ccc(F)cc2)cc1 (configuration not stated) | -26% | -4% | -8 | -3 | -21 | 1%
Cc1nc2cccnc2n1-c1cccc(C(=O)NCCc2ccc(S(N)(=O)=O)cc2)c1 | -3% | -6% | -9 | . | . | 10%
COc1ccc(OCCN(C)C(=O)c2cccc(S(=O)(=O)N(C)c3ccccc3)c2)cc1 | 12µM* | 18µM* | 0 | ? | -5 | 1%
COc1ccc(OC)c(Nc2ncnc3c2cnn3-c2ccccc2)c1 | -26% | ? | -13 | -3 | ? | -3%
